# Measured values taken from ChEMBL document CHEMBL3988442, “University of Dundee, Small-Polar-MMV Screening Library” (2021).
# “And” between values parts separate entries of the source, which are not always exact repeats. Equal entries are not always repeated. The whole screen tested about 34,000 compounds, of which about 290 (0.85%) showed an effect of 50% or more. The sample as a whole holds a higher share of strong results than the screen did.
# System: Plasmodium falciparum
# Assay: Plasmodium falciparum sporozoite viability assay
# Format: functional, organism-based
# Design: scale not given: in the data most compounds retested in dose-response had high values
structure (smiles),measurement,setting,value
CC(NC(=O)NCCCc1n[nH]c(N)c1C#N)c1ccccc1F (stereo not given),Percent Effect,,14.69%
c1ccc(-c2noc(CN3CCc4c(ncn4C4CC4)C3)n2)nc1,Percent Effect,10 mM as filed; unlikely as a test dose,42.55% and 46.63%
CC[C@@H](C)[C@@H](N)C(=O)Nc1cccc(-c2cnc(N(C)CCO)nc2)c1,Percent Effect,,4.657%
CC(=O)N1CCN(Cc2coc(-c3cccc(F)c3)n2)CC1,Percent Effect,10 mM as filed; unlikely as a test dose,-29.73% and -43.84% and -27.15%
Cc1cccc(CN2CCC(c3csc4nccn34)CC2)n1.O=CO,Percent Effect,,3.885%
Cc1c(F)cc(C(=O)O)cc1S(=O)(=O)Nc1ccc2c(c1)OCCO2,Percent Effect,10 mM as filed; unlikely as a test dose,59.81% and 58.05% and 66.51%
Cc1cc(NC(=O)c2ccc(CN3CC[C@H](O)C3)cc2)ccc1F,Percent Effect,10 mM as filed; unlikely as a test dose,96.75% and 98.24%
CCc1ncc(CN(C)C2CCN(C(C)C)CC2)cn1.O=C(O)CC(O)(CC(=O)O)C(=O)O,Percent Effect,,7.243%
COc1ccc(CN2CCO[C@H]3CN(C(=O)C4CC4)CC[C@H]3C2=O)cc1,Percent Effect,,-7.815%
CCn1cc(NC(=O)NCCN2CCCc3ccccc32)cn1,Percent Effect,,-384.2%
Cc1cnccc1-n1nc(C(C)C)nc1CS(C)(=O)=O,Percent Effect,10 mM as filed; unlikely as a test dose,82.57% and 75%
Cc1noc(C)c1C(=O)N1C[C@@H]2CN(Cc3cccnc3)CCO[C@@H]2C1,Percent Effect,,-15.82%
CCC1CN(C(=O)c2ccc(O)cn2)CCC(=O)N1Cc1ccccc1 (stereo not given),Percent Effect,10 mM as filed; unlikely as a test dose,75.08% and 82.46%
O=C(NCCc1ccccn1)Nc1cc(C(F)(F)F)c[nH]c1=O,Percent Effect,,1.519%
Oc1nnc(-c2cccs2)c2sc(N3CCCCC3)nc12,Percent Effect,10 mM as filed; unlikely as a test dose,6.59% and -1.953%
Cc1nc(-c2nc(C(=O)N3CCOCC3)c3ccccn23)cn1C(C)C,Percent Effect,10 mM as filed; unlikely as a test dose,54.88% and 55.7%
COc1cc(NC(=O)c2ccc(F)cc2Cl)c(C(=O)N(C)C)cc1OC,Percent Effect,,-12.25%
Cc1nn(C)c(Cl)c1C1CCCN1C(=O)c1cnn(C)c1C1CC1 (stereo not given),Percent Effect,,4.376%
CCC(=O)N1CCC2(CC1)CNC(=O)c1cc(C)ccc1O2,Percent Effect,,7.401%
CCn1c(C2CCN(C(=O)c3cc(CC(C)C)on3)CC2)nn(C)c1=O,Percent Effect,10 mM as filed; unlikely as a test dose,-0.7877% and 5.537%
Cc1ccccc1OCCCC(=O)NCC1CN(C)CCO1 (stereo not given),Percent Effect,10 mM as filed; unlikely as a test dose,6.067% and -2.638% and -0.6996%
O=c1cc(N2CCOCC2)cnn1CCc1ccc(F)cc1,Percent Effect,10 mM as filed; unlikely as a test dose,-2.466% and -5.477%
CCOc1cc(C)nc(N2CCN(C(=O)CN(C)C3CC3)CC2)n1,Percent Effect,,8.163%
Cl.Cl.O=C([C@H]1CCCN1)N1CC2(CCNCC2)c2cc(Cl)ccc21,Percent Effect,,12.41%
O=C1NCCN1C1CCN(CCOc2cccc3ccccc23)CC1,Percent Effect,,0.4468%
